Test results reported in article PMC11062922 (Nature Chemical Biology, 2023).
Read-outs that look alike come from different tables or passages of the source.

Tests used:
Set-up in all cases: species or system human, MV4-11 + K-562 + COLO205 + SK-N-BE2 + OVCAR-8
CDC42 = settings: read-out: apparent Kd; compound concentrations: 100 nM and 1000 nM (sheet 'Samples'), CATDS: 0.310592027425942; n = 1
MDN1 = settings: read-out: apparent Kd; compound concentrations: 100 nM and 1000 nM (sheet 'Samples'), CATDS: 0.33246338126543201; n = 1
RIOK2 = settings: read-out: apparent Kd; compound concentrations: 100 nM and 1000 nM (sheet 'Samples'), CATDS: 0.36068630579871103; n = 1
CDK16 = settings: read-out: apparent Kd, n = 1
CDK17 = settings: read-out: apparent Kd, n = 1
CDKL5 = settings: read-out: apparent Kd; compound concentrations:100 nM and 1000 nM (sheet 'Samples'); n = 1
CLK1 = settings: read-out: apparent Kd, n = 1
CLK4 = settings: read-out: apparent Kd, n = 1
DYRK1A = settings: read-out: apparent Kd, n = 1
GSK3A = settings: read-out: apparent Kd, compound concentrations: 100 nM and 1000 nM (sheet 'Samples'), n = 1
GSK3B = settings: read-out: apparent Kd, n = 1
ICK = settings: read-out: apparent Kd, compound concentrations: 100 nM and 1000 nM (sheet 'Samples'), n = 1
PRKCA = settings: read-out: apparent Kd; compound concentrations: 100 nM and 1000 nM (sheet 'Samples'), CATDS: 6.1825082982023397E-2; n = 1
PRKCB = settings: read-out: apparent Kd; compound concentrations: 100 nM and 1000 nM (sheet 'Samples'), CATDS: 5.6210904808559101E-2; n = 1
PRKCD = settings: read-out: apparent Kd; compound concentrations: 100 nM and 1000 nM (sheet 'Samples'), CATDS: 6.6135854236704303E-2; n = 1
SLK = settings: read-out: apparent Kd; compound concentrations: 100 nM and 1000 nM (sheet 'Samples'), CATDS: 5.3656939950023998E-2; n = 1
CDK10 = settings: read-out: apparent Kd, n = 1
HSPE1 = settings: read-out: apparent Kd; compound concentrations: 100 nM and 1000 nM (sheet 'Samples'), CATDS: 0.54374623342004202; n = 1
PKM = settings: read-out: apparent Kd; compound concentrations: 100 nM and 1000 nM (sheet 'Samples'), CATDS: 0.11750793600078301; n = 1
[1] = compound concentrations:100 nM and 1000 nM (sheet 'Samples')

Cn1cc(C2=C(c3cccc4ccccc34)C(=O)NC2=O)c2ccccc21 [RO0317253-000]
potency estimated from few doses (CDC42): 2180 nM | potency estimated from few doses (MDN1): 1890 nM | potency estimated from few doses (RIOK2): 1620 nM

CCN1CCC(CC(=O)Nc2n[nH]c3nnc(-c4cccc(F)c4F)cc23)CC1.O=C(O)[C@H](O)[C@@H](O)C(=O)O [SB-698596-AC]
potency estimated from few doses (CDK16; [1]): 53.3 nM | potency estimated from few doses (CDK17; [1]): 995 nM | potency estimated from few doses (CDKL5): 46.9 nM | potency estimated from few doses (CLK1; [1]): 693 nM | potency estimated from few doses (CLK4; [1]): 1420 nM | potency estimated from few doses (DYRK1A; [1]): 1520 nM | potency estimated from few doses (GSK3A; CATDS: 0.61035791771228698): 0.905 nM | potency estimated from few doses (GSK3B; [1]): 2.33 nM

Cl.Cn1cc(C2=C(c3cccc(NCC(O)CO)c3)C(=O)NC2=O)c2cc(Cl)ccc21 (stereo not drawn) [RO3303724-001]
potency estimated from few doses (CDK16; compound concentrations: 100 nM and 1000 nM (sheet 'Samples'), CATDS: 8.3420011221061796E-2): 435 nM | potency estimated from few doses (CDK17; compound concentrations: 100 nM and 1000 nM (sheet 'Samples'), CATDS: 6.9472696820348595E-2): 789 nM | potency estimated from few doses (CLK1; compound concentrations: 100 nM and 1000 nM (sheet 'Samples'), CATDS: 0.14144162064954499): 89.4 nM | potency estimated from few doses (CLK4; compound concentrations: 100 nM and 1000 nM (sheet 'Samples'), CATDS: 0.121885472090614): 140 nM | potency estimated from few doses (DYRK1A; compound concentrations: 100 nM and 1000 nM (sheet 'Samples'), CATDS: 6.0885213450921502E-2): 1290 nM | potency estimated from few doses (GSK3A; CATDS: 0.52335848110550598): 1.59 nM | potency estimated from few doses (GSK3B; compound concentrations: 100 nM and 1000 nM (sheet 'Samples'), CATDS: 0.436012050591219): 2.26 nM | potency estimated from few doses (ICK; CATDS: 7.1463639855973302E-2): 716 nM | potency estimated from few doses (PRKCA): 1210 nM | potency estimated from few doses (PRKCB): 1830 nM | potency estimated from few doses (PRKCD): 939 nM | potency estimated from few doses (SLK): 2310 nM

Cn1cc(C2=C(c3cccnc3)C(=O)NC2=O)c2ccccc21 [RO0317886-000]
potency estimated from few doses (CDK10; compound concentrations: 100 nM and 1000 nM (sheet 'Samples'), CATDS: 0.11960358808183499): 1080 nM | potency estimated from few doses (GSK3A; CATDS: 0.212149107920546): 213 nM | potency estimated from few doses (GSK3B; compound concentrations: 100 nM and 1000 nM (sheet 'Samples'), CATDS: 0.208029225896153): 222 nM | potency estimated from few doses (HSPE1): 39.3 nM | potency estimated from few doses (ICK; CATDS: 0.128713258557627): 825 nM | potency estimated from few doses (PKM): 1160 nM

CC(=O)Nc1cccc(C#Cc2cncnc2Nc2ccc(OCc3cccc(F)c3)c(Cl)c2)c1 [GW703087X]
potency estimated from few doses (CDK10; [1]): 1540 nM
